What was measured:
Test in all cases: PBM; 200 nM protein, PBS
Details in all cases: dsDNA, one strand shown
[1] = biological target: PROP1 (Homo sapiens, UniProt O75360 56-141)
[2] = biological target: PROP1 (Homo sapiens, UniProt O75360 56-141, R99H)
[3] = biological target: PROP1 (Homo sapiens, UniProt O75360 56-141, F88S)
[4] = biological target: VAX1 (Homo sapiens, UniProt Q5SQQ9 86-172)
[5] = biological target: HESX1 (Homo sapiens, UniProt Q9UBX0 95-180, R109Q)
Sequence of HESX1 (Q9UBX0 95-180 R109Q): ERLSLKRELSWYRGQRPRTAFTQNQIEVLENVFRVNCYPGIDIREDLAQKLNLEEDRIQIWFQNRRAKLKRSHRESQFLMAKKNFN

Sequence of PROP1 (Homo sapiens, UniProt O75360 56-141, F88S) (O75360 56-141 F88S): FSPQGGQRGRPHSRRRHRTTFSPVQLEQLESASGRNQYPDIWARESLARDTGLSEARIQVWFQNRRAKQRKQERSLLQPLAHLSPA
Sequence of PROP1 (Homo sapiens, UniProt O75360 56-141, R99H) (O75360 56-141 R99H): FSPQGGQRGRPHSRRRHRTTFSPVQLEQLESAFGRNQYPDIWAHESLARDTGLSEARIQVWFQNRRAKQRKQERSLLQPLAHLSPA
Sequence of PROP1 (Homo sapiens, UniProt O75360 56-141) (O75360 56-141): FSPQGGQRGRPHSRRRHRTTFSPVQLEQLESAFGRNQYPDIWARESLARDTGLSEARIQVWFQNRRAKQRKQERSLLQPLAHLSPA
Sequence of VAX1 (Q5SQQ9 86-172): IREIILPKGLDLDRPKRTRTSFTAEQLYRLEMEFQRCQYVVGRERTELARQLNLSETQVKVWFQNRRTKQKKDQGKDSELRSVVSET

CACGTCGC
binding signal [1]: 6.91 upbm affinity estimate (log intensity, higher = more binding, comparable within an allelic series) | binding signal [2]: 6.79 upbm affinity estimate (log intensity, higher = more binding, comparable within an allelic series) | binding signal [3]: 6.8 upbm affinity estimate (log intensity, higher = more binding, comparable within an allelic series)

AGCCTGGC
binding signal [1]: 6.55 upbm affinity estimate (log intensity, higher = more binding, comparable within an allelic series) | binding signal [2]: 6.87 upbm affinity estimate (log intensity, higher = more binding, comparable within an allelic series) | binding signal [3]: 6.67 upbm affinity estimate (log intensity, higher = more binding, comparable within an allelic series)

GCAAATAA
binding signal [1]: 9 upbm affinity estimate (log intensity, higher = more binding, comparable within an allelic series) | binding signal [2]: 8.48 upbm affinity estimate (log intensity, higher = more binding, comparable within an allelic series) | binding signal [3]: 7.34 upbm affinity estimate (log intensity, higher = more binding, comparable within an allelic series)

AATTCAAC
binding signal [1]: 8.25 upbm affinity estimate (log intensity, higher = more binding, comparable within an allelic series) | binding signal [2]: 7.78 upbm affinity estimate (log intensity, higher = more binding, comparable within an allelic series) | binding signal [3]: 7.25 upbm affinity estimate (log intensity, higher = more binding, comparable within an allelic series)

ATCACTAA
binding signal [1]: 8.89 upbm affinity estimate (log intensity, higher = more binding, comparable within an allelic series) | binding signal [2]: 8.2 upbm affinity estimate (log intensity, higher = more binding, comparable within an allelic series) | binding signal [3]: 7.19 upbm affinity estimate (log intensity, higher = more binding, comparable within an allelic series)

CCAGGGTC
binding signal [1]: 6.75 upbm affinity estimate (log intensity, higher = more binding, comparable within an allelic series) | binding signal [2]: 6.85 upbm affinity estimate (log intensity, higher = more binding, comparable within an allelic series) | binding signal [3]: 6.62 upbm affinity estimate (log intensity, higher = more binding, comparable within an allelic series)

CGATGCCC
binding signal [1]: 6.76 upbm affinity estimate (log intensity, higher = more binding, comparable within an allelic series) | binding signal [2]: 6.86 upbm affinity estimate (log intensity, higher = more binding, comparable within an allelic series) | binding signal [3]: 6.71 upbm affinity estimate (log intensity, higher = more binding, comparable within an allelic series)

GGTAAATA
binding signal [1]: 8.63 upbm affinity estimate (log intensity, higher = more binding, comparable within an allelic series) | binding signal [2]: 8.23 upbm affinity estimate (log intensity, higher = more binding, comparable within an allelic series) | binding signal [3]: 7.4 upbm affinity estimate (log intensity, higher = more binding, comparable within an allelic series)

GGCCACCA
binding signal [1]: 6.96 upbm affinity estimate (log intensity, higher = more binding, comparable within an allelic series) | binding signal [2]: 6.82 upbm affinity estimate (log intensity, higher = more binding, comparable within an allelic series) | binding signal [3]: 6.75 upbm affinity estimate (log intensity, higher = more binding, comparable within an allelic series)

GGCATGAC
binding signal [1]: 6.69 upbm affinity estimate (log intensity, higher = more binding, comparable within an allelic series) | binding signal [2]: 6.75 upbm affinity estimate (log intensity, higher = more binding, comparable within an allelic series) | binding signal [3]: 6.7 upbm affinity estimate (log intensity, higher = more binding, comparable within an allelic series)

AGGCCAGG
binding signal [1]: 6.77 upbm affinity estimate (log intensity, higher = more binding, comparable within an allelic series) | binding signal [2]: 6.97 upbm affinity estimate (log intensity, higher = more binding, comparable within an allelic series) | binding signal [3]: 6.49 upbm affinity estimate (log intensity, higher = more binding, comparable within an allelic series)

CGCGGTCC
binding signal [1]: 6.77 upbm affinity estimate (log intensity, higher = more binding, comparable within an allelic series) | binding signal [2]: 6.82 upbm affinity estimate (log intensity, higher = more binding, comparable within an allelic series) | binding signal [3]: 6.49 upbm affinity estimate (log intensity, higher = more binding, comparable within an allelic series)

CCGATGGC
binding signal [1]: 6.65 upbm affinity estimate (log intensity, higher = more binding, comparable within an allelic series) | binding signal [2]: 6.61 upbm affinity estimate (log intensity, higher = more binding, comparable within an allelic series) | binding signal [3]: 6.61 upbm affinity estimate (log intensity, higher = more binding, comparable within an allelic series)

ACGGTAGG
binding signal [1]: 6.51 upbm affinity estimate (log intensity, higher = more binding, comparable within an allelic series) | binding signal [2]: 6.62 upbm affinity estimate (log intensity, higher = more binding, comparable within an allelic series) | binding signal [3]: 6.62 upbm affinity estimate (log intensity, higher = more binding, comparable within an allelic series)

CCGGGCTA
binding signal [1]: 6.87 upbm affinity estimate (log intensity, higher = more binding, comparable within an allelic series) | binding signal [2]: 6.89 upbm affinity estimate (log intensity, higher = more binding, comparable within an allelic series) | binding signal [3]: 6.52 upbm affinity estimate (log intensity, higher = more binding, comparable within an allelic series)

GGTGCACC
binding signal [1]: 6.54 upbm affinity estimate (log intensity, higher = more binding, comparable within an allelic series) | binding signal [2]: 6.58 upbm affinity estimate (log intensity, higher = more binding, comparable within an allelic series) | binding signal [3]: 6.7 upbm affinity estimate (log intensity, higher = more binding, comparable within an allelic series)

GACATTAC
binding signal [1]: 8.23 upbm affinity estimate (log intensity, higher = more binding, comparable within an allelic series) | binding signal [2]: 7.84 upbm affinity estimate (log intensity, higher = more binding, comparable within an allelic series) | binding signal [3]: 7.27 upbm affinity estimate (log intensity, higher = more binding, comparable within an allelic series)

ATATTTGC
binding signal [1]: 8.36 upbm affinity estimate (log intensity, higher = more binding, comparable within an allelic series) | binding signal [2]: 7.99 upbm affinity estimate (log intensity, higher = more binding, comparable within an allelic series) | binding signal [3]: 7.34 upbm affinity estimate (log intensity, higher = more binding, comparable within an allelic series)

AGTCTGCG
binding signal [1]: 6.67 upbm affinity estimate (log intensity, higher = more binding, comparable within an allelic series) | binding signal [2]: 6.73 upbm affinity estimate (log intensity, higher = more binding, comparable within an allelic series) | binding signal [3]: 6.68 upbm affinity estimate (log intensity, higher = more binding, comparable within an allelic series)

GCTCCGCA
binding signal [1]: 6.82 upbm affinity estimate (log intensity, higher = more binding, comparable within an allelic series) | binding signal [2]: 6.82 upbm affinity estimate (log intensity, higher = more binding, comparable within an allelic series) | binding signal [3]: 6.66 upbm affinity estimate (log intensity, higher = more binding, comparable within an allelic series)

GTCAGGAC
binding signal [1]: 6.88 upbm affinity estimate (log intensity, higher = more binding, comparable within an allelic series) | binding signal [2]: 6.96 upbm affinity estimate (log intensity, higher = more binding, comparable within an allelic series) | binding signal [3]: 6.86 upbm affinity estimate (log intensity, higher = more binding, comparable within an allelic series)

CTCTGGAA
binding signal [1]: 6.65 upbm affinity estimate (log intensity, higher = more binding, comparable within an allelic series) | binding signal [2]: 6.87 upbm affinity estimate (log intensity, higher = more binding, comparable within an allelic series) | binding signal [3]: 6.91 upbm affinity estimate (log intensity, higher = more binding, comparable within an allelic series)

AACTAAAT
binding signal [1]: 9.34 upbm affinity estimate (log intensity, higher = more binding, comparable within an allelic series) | binding signal [2]: 8.6 upbm affinity estimate (log intensity, higher = more binding, comparable within an allelic series) | binding signal [3]: 7.5 upbm affinity estimate (log intensity, higher = more binding, comparable within an allelic series)

CCGACCGG
binding signal [1]: 6.54 upbm affinity estimate (log intensity, higher = more binding, comparable within an allelic series) | binding signal [2]: 6.6 upbm affinity estimate (log intensity, higher = more binding, comparable within an allelic series) | binding signal [3]: 6.35 upbm affinity estimate (log intensity, higher = more binding, comparable within an allelic series)

ATGCCAGC
binding signal [1]: 6.71 upbm affinity estimate (log intensity, higher = more binding, comparable within an allelic series) | binding signal [2]: 6.77 upbm affinity estimate (log intensity, higher = more binding, comparable within an allelic series) | binding signal [3]: 6.73 upbm affinity estimate (log intensity, higher = more binding, comparable within an allelic series)

GCCATGGC
binding signal [1]: 6.94 upbm affinity estimate (log intensity, higher = more binding, comparable within an allelic series) | binding signal [2]: 6.8 upbm affinity estimate (log intensity, higher = more binding, comparable within an allelic series) | binding signal [3]: 6.74 upbm affinity estimate (log intensity, higher = more binding, comparable within an allelic series)

AGGGCCGC
binding signal [1]: 6.72 upbm affinity estimate (log intensity, higher = more binding, comparable within an allelic series) | binding signal [2]: 6.82 upbm affinity estimate (log intensity, higher = more binding, comparable within an allelic series) | binding signal [3]: 6.5 upbm affinity estimate (log intensity, higher = more binding, comparable within an allelic series)

ATCTTAAC
binding signal [1]: 8.34 upbm affinity estimate (log intensity, higher = more binding, comparable within an allelic series) | binding signal [2]: 7.85 upbm affinity estimate (log intensity, higher = more binding, comparable within an allelic series) | binding signal [3]: 7.45 upbm affinity estimate (log intensity, higher = more binding, comparable within an allelic series)

ATTACTAA
binding signal [1]: 9.85 upbm affinity estimate (log intensity, higher = more binding, comparable within an allelic series) | binding signal [2]: 9.4 upbm affinity estimate (log intensity, higher = more binding, comparable within an allelic series) | binding signal [3]: 7.62 upbm affinity estimate (log intensity, higher = more binding, comparable within an allelic series)

GCTCCTCC
binding signal [1]: 6.62 upbm affinity estimate (log intensity, higher = more binding, comparable within an allelic series) | binding signal [2]: 6.55 upbm affinity estimate (log intensity, higher = more binding, comparable within an allelic series) | binding signal [3]: 6.45 upbm affinity estimate (log intensity, higher = more binding, comparable within an allelic series)

AAGTTAAG
binding signal [1]: 7.89 upbm affinity estimate (log intensity, higher = more binding, comparable within an allelic series) | binding signal [3]: 7.07 upbm affinity estimate (log intensity, higher = more binding, comparable within an allelic series)

GGAACGCC
binding signal [1]: 6.7 upbm affinity estimate (log intensity, higher = more binding, comparable within an allelic series) | binding signal [2]: 6.87 upbm affinity estimate (log intensity, higher = more binding, comparable within an allelic series) | binding signal [3]: 6.68 upbm affinity estimate (log intensity, higher = more binding, comparable within an allelic series)

AATGGGGC
binding signal [1]: 8.17 upbm affinity estimate (log intensity, higher = more binding, comparable within an allelic series) | binding signal [3]: 7.05 upbm affinity estimate (log intensity, higher = more binding, comparable within an allelic series)

CGCGTCCC
binding signal [1]: 6.69 upbm affinity estimate (log intensity, higher = more binding, comparable within an allelic series) | binding signal [2]: 6.77 upbm affinity estimate (log intensity, higher = more binding, comparable within an allelic series) | binding signal [3]: 6.52 upbm affinity estimate (log intensity, higher = more binding, comparable within an allelic series)

CCTGTTAC
binding signal [1]: 7.8 upbm affinity estimate (log intensity, higher = more binding, comparable within an allelic series) | binding signal [3]: 7.11 upbm affinity estimate (log intensity, higher = more binding, comparable within an allelic series)

ATCAACGG
binding signal [4]: 9.55 upbm affinity estimate (log intensity, higher = more binding, comparable within an allelic series)

AGAGCCGG
binding signal [1]: 6.81 upbm affinity estimate (log intensity, higher = more binding, comparable within an allelic series) | binding signal [2]: 6.67 upbm affinity estimate (log intensity, higher = more binding, comparable within an allelic series) | binding signal [3]: 6.47 upbm affinity estimate (log intensity, higher = more binding, comparable within an allelic series)

ATGACCAA
binding signal [1]: 8.15 upbm affinity estimate (log intensity, higher = more binding, comparable within an allelic series) | binding signal [3]: 7.17 upbm affinity estimate (log intensity, higher = more binding, comparable within an allelic series)

AATCACCT
binding signal [1]: 8.74 upbm affinity estimate (log intensity, higher = more binding, comparable within an allelic series) | binding signal [3]: 7.3 upbm affinity estimate (log intensity, higher = more binding, comparable within an allelic series)

AACTATAT
binding signal [1]: 8.71 upbm affinity estimate (log intensity, higher = more binding, comparable within an allelic series) | binding signal [3]: 7.61 upbm affinity estimate (log intensity, higher = more binding, comparable within an allelic series)

GCGGACGC
binding signal [1]: 6.53 upbm affinity estimate (log intensity, higher = more binding, comparable within an allelic series) | binding signal [2]: 6.66 upbm affinity estimate (log intensity, higher = more binding, comparable within an allelic series) | binding signal [3]: 6.56 upbm affinity estimate (log intensity, higher = more binding, comparable within an allelic series)

CCTTCGGC
binding signal [1]: 6.66 upbm affinity estimate (log intensity, higher = more binding, comparable within an allelic series) | binding signal [2]: 6.64 upbm affinity estimate (log intensity, higher = more binding, comparable within an allelic series) | binding signal [3]: 6.53 upbm affinity estimate (log intensity, higher = more binding, comparable within an allelic series)

GGATGCAC
binding signal [1]: 6.71 upbm affinity estimate (log intensity, higher = more binding, comparable within an allelic series) | binding signal [2]: 6.74 upbm affinity estimate (log intensity, higher = more binding, comparable within an allelic series) | binding signal [3]: 6.83 upbm affinity estimate (log intensity, higher = more binding, comparable within an allelic series)

AATTGGCG
binding signal [1]: 9.12 upbm affinity estimate (log intensity, higher = more binding, comparable within an allelic series) | binding signal [2]: 8.88 upbm affinity estimate (log intensity, higher = more binding, comparable within an allelic series) | binding signal [3]: 7.29 upbm affinity estimate (log intensity, higher = more binding, comparable within an allelic series)

AATCAATT
binding signal [5]: 8.86 upbm affinity estimate (log intensity, higher = more binding, comparable within an allelic series)

CCGAGTTA
binding signal [1]: 8.19 upbm affinity estimate (log intensity, higher = more binding, comparable within an allelic series) | binding signal [3]: 7.14 upbm affinity estimate (log intensity, higher = more binding, comparable within an allelic series)

CCTGTTAG
binding signal [1]: 8.32 upbm affinity estimate (log intensity, higher = more binding, comparable within an allelic series) | binding signal [2]: 8.15 upbm affinity estimate (log intensity, higher = more binding, comparable within an allelic series) | binding signal [3]: 7.19 upbm affinity estimate (log intensity, higher = more binding, comparable within an allelic series)

CGGCTCCA
binding signal [1]: 6.66 upbm affinity estimate (log intensity, higher = more binding, comparable within an allelic series) | binding signal [2]: 6.76 upbm affinity estimate (log intensity, higher = more binding, comparable within an allelic series) | binding signal [3]: 6.74 upbm affinity estimate (log intensity, higher = more binding, comparable within an allelic series)

AATCACAT
binding signal [1]: 9.48 upbm affinity estimate (log intensity, higher = more binding, comparable within an allelic series) | binding signal [3]: 7.46 upbm affinity estimate (log intensity, higher = more binding, comparable within an allelic series)

— article PMC11006913
